Shown are actives, neighbours in structure and some others; about 12% of the full set was active somewhere.
NS1 function inh: blocks influenza NS1 protein function | actives 0.4% (n = 270,000) | Potency, µM (highest dose often 46.1 µM); calls by dose curve; further: actives are rising curves; nearly all actives have a fitted effect of over 50% in size
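OD600 was taken as the measure of yeast growth restored by compound in an NS1-expressing S. cerevisiae strain. Cells had been washed out of glucose medium and diluted 1:100 into galactose -URA medium, pH 6.0.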
Pf growth 48h: inhibits P. falciparum growth in the first generation, 48 h; Potency, µM (top dose mostly 28.7 µM), actives largely listed as inhibitors; actives 5.9% (n = 310,000); P. falciparum luciferase growth in erythrocytes, 48 h; AID 504832
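Erythrocytes infected with P. falciparum carrying an integrated firefly luciferase reporter (2% hematocrit, 0.1% parasitemia final) were exposed to compounds in RPMI 1640 with 0.5% Albumax at 37 C, 5% CO2. Growth inhibition was scored as reduced luminescence.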
AMA1 RON2 block: AMA1-RON2 (P. falciparum) interaction inhibition | AlphaScreen AMA1-biotinylated RON2 peptide binding | Potency, µM (top dose mostly 58.2 µM), most hits filed as inhibitors | actives 0.2% (n = 360,000) | AID 720542; further: nearly all actives have a fitted effect of over 45% in size
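AMA1 (3D7) with his tag at 25 nM final met compounds first, then biotinylated RON2 peptide at 25 nM; detection used donor plus acceptor beads, 10 µg/mL apiece, read by AlphaScreen after 30 min at room temperature.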
Pf growth 96h: P. falciparum growth inhibition at 96 hour, primary screen for plastid delayed-death inhibitors; P. falciparum luciferase reporter growth, 96 h; Potency, µM (series often up to 28.7 µM), hits mostly inhibitors; actives 6.9% (n = 320,000)
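P. falciparum expressing integrated firefly luciferase, in erythrocytes at 2% hematocrit, 0.05% parasitemia, incubated with compounds 96 h at 37 C, 5% CO2. Growth inhibition read as loss of luminescence; two-generation exposure targets delayed-death apicoplast inhibitors.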
HCV inh: inhibitors of hepatitis C virus infection; Huh7.5.1 HCVcc-Cre infection, luciferase reporter, 44 h; Potency, µM (top dose mostly 41.8 µM), hits mostly inhibitors; actives 3.4% (n = 340,000)
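Infectious HCVcc-Cre (~0.5 moi) was added to cells just after compound, with cells seeded 4 h earlier at 1,000 per well. Luciferase activity after 44 h culture reported infection; substrate was incubated 15 min at room temperature before reading.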
SARS PLpro yeast: inhibitors of SARS-CoV papain-like protease in yeast; actives 0.19% (n = 330,000); S. cerevisiae expressing SARS-CoV PLpro, growth rescue; Potency, µM (titrated, usually from 32.9 µM), actives largely listed as activators; calls by dose curve; further: nearly all actives have a fitted effect of over 55% in size
Numbers stand for hits; – = inactive; ? = inconclusive; · = not tested or not shown; [ ] = dose if it differs, or a comment. Unless noted, the call rests on the fitted dose curve; in most records, active means well fitted curve in the direction sought with a large enough effect; inconclusive means small, poorly fitted or top-dose-only effect, or another doubt; inactive means no such curve, though single readings can be large; an effect the other way counts as inactive or inconclusive.

SMILES | NS1 function inh | Pf growth 48h | AMA1 RON2 block | Pf growth 96h | HCV inh | SARS PLpro yeast
COc1ccccc1N1CCN(Cc2cc(C)c(C)cc2O)CC1 | ? | · | – | 0.33µM | ? | –
CCN(Cc1ccccc1)C(c1ccc(C)cc1)c1nnnn1C(C)(C)C (configuration not stated) | – | · | – | 8.3µM | – | –
N=c1oc2ccc3ccccc3c2cc1-c1nnc2n1CCCCC2 | – | – | – | 9.28µM | – | –
COc1ccc(C(CC(C)=O)c2c(O)c3ccccc3oc2=O)cc1OC (configuration not stated) | · | · | – | · | · | ·
COc1cc(-c2cc(C(=O)Nc3ccc(S(N)(=O)=O)cc3)c3ccccc3n2)cc(OC)c1OC | – | ? | – | ? | ? | –
O=C(/C=C/c1ccccc1)Nc1cccc(C(=O)O)c1 | – | 0.26µM | – | ? | – | –
COc1ccc([C@@H]2C[C@H](c3ccccc3)Oc3cc(C)cc(C)c32)cc1 | – | ? | – | ? | – | –
Cc1cc(C)c(C(=O)NCCCN2CCOCC2)c(C)c1 | – | – | – | ? | – | –
Cc1onc(-c2c(F)cccc2Cl)c1C(=O)Nc1nnc(C(F)(F)F)s1 | – | – | – | 10.4µM | ? | –
CCCCCCNC(=O)CNC(=S)N(Cc1cccs1)C1CCCCC1 | – | ? | – | ? | 10µM | –
COc1cccc(CNC(=O)c2ccc(CS(=O)(=O)Cc3ccc(C)cc3)o2)c1 | · | – | – | ? | – | –
CC(C)(C)OC(=O)N1CCC(C(=O)N2CCOCC2)CC1 | – | – | – | – | – | –
Cc1ccc([N+](=O)[O-])cc1N=Nc1c(C)[nH]n(C(N)=S)c1=O | – | · | – | – | – | –
CC[n+]1c(/C=C(\C)Nc2ccccc2)sc2ccccc21 | – | 5.2µM | – | – | – | –
COc1ccc(COC(=O)C2=C(C)NC(=O)NC2c2cc(Br)c(O)c(OC)c2)cc1 (configuration not stated) | – | – | – | ? | – | –
CCOC(=O)N1CCc2c(sc3c2c(=O)n(Cc2ccccc2)c(=O)n3CC(=O)NCC2CCCO2)C1 (configuration not stated) | – | 5.9µM | – | ? | – | –
CC(C)(C)c1csc(NC(=O)c2cccnc2)n1 | – | ? | – | 14.7µM | – | –
O=C(NNC(=O)C1CCCC1)c1cc([N+](=O)[O-])cc([N+](=O)[O-])c1 | · | – | – | – | – | –
O=C(Nc1ccc(C(F)(F)F)cc1)C1CCN(c2cnccn2)CC1 | – | ? | – | – | ? | –
O=c1c(-c2ccccc2)c1-c1ccccc1 | · | 6.7µM | · | 5.4µM | · | –
CCN(CC)C(=O)CNc1ccc(C(F)(F)F)cc1[N+](=O)[O-] | – | – | – | ? | – | –
Cc1cc(=O)[nH]c(SCC2COC3(CCCCC3)O2)n1 (configuration not stated) | – | – | – | – | ? | –
Cc1ccc(-n2c(CCc3nc4ccccc4[nH]3)n[nH]c2=S)cc1 | – | – | – | – | – | –
Cc1ccc(-c2cc(C(=O)NCC(c3ccccc3)N(C)C)c3ccccc3n2)o1 (configuration not stated) | · | · | – | · | – | –
O=C(Nc1ccccn1)C1CCN(c2ncnc3c2nc2n3CCCCC2)CC1 | – | – | – | ? | ? | –
SMILES | NS1 function inh | Pf growth 48h | AMA1 RON2 block | Pf growth 96h | HCV inh | SARS PLpro yeast
CC1(NC(=O)c2cccc(S(=O)(=O)N3CCN(c4ccc(F)cc4)CC3)c2)CCS(=O)(=O)C1 (configuration not stated) | · | ? | – | ? | – | –
COC(=O)C1=C(c2ccc3ccccc3c2)C[C@@H]2CC[C@H]1N2C(=O)NCc1ccco1 | · | ? | – | ? | – | –
CC(C)C(=O)Nc1ccc(N2CCCC2)c(Cl)c1 | · | – | – | – | – | –
CCOC(=O)N1CCc2c(sc3c2c(=O)n(Cc2ccccc2)c(=O)n3Cc2ccccc2F)C1 | – | 2.6µM | – | ? | –[8.37 µM] | –
O=[N+]([O-])c1ccc(-c2ccccc2)c([As](=O)(O)O)c1 | – | 12µM | – | 2.1µM | – | –
CCOC(=O)c1c(-c2ccc(-c3ccccc3)cc2)csc1NC(=O)c1cccc(N2C(=O)CCC2=O)c1 | – | – | – | 5.22µM | – | –
COc1ccc(CN2CCN(c3cccc(C)c3C)CC2)cc1OC | – | · | – | · | – | –
COc1ccc(S(=O)(=O)N(C)CC(=O)N2CCCCCC2)cc1OC | – | – | – | 9.3µM | – | –
CC(C)C(=O)N1CCCC1(C)C(=O)Nc1cccc(Oc2ccccc2)c1 (configuration not stated) | · | · | – | · | · | ·
COc1cc(/C=C/C(=O)OCC(=O)N2CCCCCC2)cc(OC)c1OC | · | · | – | · | · | ·
Nc1nc(CSc2nnnn2-c2ccccc2)nc(N2CCCc3ccccc32)n1 | – | 10.4µM | – | · | 11.2µM | –
CC(C)CNC(=S)N1CCN(c2nc(-c3ccc(Cl)cc3)cs2)CC1 | – | – | – | 10µM | 11µM | –
Cc1ccc2c(c1)C1CN(C)CCC1N2S(=O)(=O)c1cc(C(F)(F)F)ccc1Cl (configuration not stated) | · | 9.3µM | – | – | ? | –
CCOc1ccccc1CNC(=O)Cn1ccc2cc(S(=O)(=O)N3CCCC3)ccc21 | – | ? | – | 13µM | ? | –
CCOC(=O)N1CCN(C(=O)C2CCCCC2)CC1 | – | · | – | – | – | –
COc1ccc(OC)c(C2CC(=O)c3c([nH]c(C(=O)OCC4CCCO4)c3C)C2)c1 (configuration not stated) | – | ? | – | ? | ? | –
CCN(C(=O)CN1C(=O)COc2ccc(S(=O)(=O)N3CCCCCC3)cc21)c1cccc(C)c1 | – | 3.3µM | – | ? | ? | –
COc1ccc(-n2c(SCC(N)=O)nnc2-c2ccc(NS(=O)(=O)c3ccc(C)cc3)cc2)cc1 | – | · | – | 10.4µM | – | –
O=[N+]([O-])c1ccc(O)c(-c2cc(C(F)(F)F)nc(-c3ccccc3)n2)c1 | – | 0.37µM | – | – | 1.41µM | –
O=C(Nc1ccccc1-c1ccccc1)C(=O)Nc1ccccc1-c1ccccc1 | – | – | · | ? | · | –
COc1ccccc1S(=O)(=O)N(C)C[C@@H]1OCc2cnnn2CCCC(=O)N([C@@H](C)CO)C[C@H]1C | · | · | – | · | · | ·
COc1cc(CN2CCN(c3cccc(C)c3C)CC2)cc(Br)c1O | – | 4.1µM | ? | · | ? | –
